Measurements as given in PubChem BioAssay (NCI).
About 83,000 compounds went through this panel and 20% of them were active in at least one assay; those are over-represented in the sample as a whole.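 Interpretation: 100, growth as untreated; towards 0, rising growth inhibition; 0, no net growth; 0 to -100, cell death. Compounds scoring below 10 were considered active.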 Activity calls are given as the source filed them.

Columns and labels:
Assay in all cases: NCI-60 one-dose screen, 48 h (100 = growth as untreated, 0 = no growth, -100 = all killed)
Conditions in all cases: 10 µM unless noted
[1] = test system: NCI-H23 lung
[2] = test system: NCI-H226 lung
[3] = test system: NCI-H322M lung
[4] = test system: HOP-62 NSCLC
[5] = test system: NCI-H460 lung
[6] = test system: HOP-92 NSCLC
[7] = test system: NCI-H522 lung
[8] = test system: A549/ATCC NSCLC
[9] = test system: 786-0 renal
[10] = test system: COLO 205 colon

Measured: growth

C=Cc1cnc(Nc2ccc(OC)cc2)nc1NCCCNC(=O)C1CCC1
inactive: [1] 45.2% | [2] 46.5% | [3] 68.8% | [4] 40.7% | [5] 34.5% | [6] 55.4% | [7] 47.9% | [8] 32.4% | [9] 44.3% | [10] 44.8%

C=C1C(=O)O[C@H]2[C@H]1CC/C(COC(=O)NCc1ccc(Cn3c(=O)sn(-c4ccc(C#N)cc4)c3=O)cc1)=C\CC[C@@]1(C)O[C@@H]21
active: [7] -28%
inactive: [1] 78.2% | [2] 95.5% | [3] 104% | [4] 92.2% | [5] 104% | [6] 26.1% | [8] 96.7% | [9] 66.1% | [10] 38.1%

CCN(CC)CCN1C(=O)c2cccc3c(/C=C/CN4C(=O)c5cccc6cccc(c56)C4=O)ccc(c23)C1=O
inactive: [1] 98.1% | [2] 92.7% | [3] 97.4% | [4] 89.5% | [5] 98.7% | [6] 88.1% | [7] 97.9% | [8] 98.8% | [10] 80.7%
active: [9] -9.45%

O=C(NNC(=O)c1nc2cc(F)ccc2n2cccc12)c1cnccn1
inactive: [1] 45.7% | [2] 42.4% | [3] 45.2% | [4] 29.7% | [5] 14.7% | [6] 47.7% | [7] 56.1% | [8] 28.5% | [9] 51.9% | [10] 16.5%

Nc1nc(N)c(N=Nc2ccccc2)c(-c2ccccc2)n1
inactive: [1] 65.4% | [2] 55.4% | [3] 70.1% | [4] 46.9% | [5] 48.7% | [6] 38.8% | [7] 49.2% | [8] 63.8% | [9] 60.7% | [10] 65.8%

O=C(C1CCCCC1)[C@@H]1[C@]2(C(=O)NC3CCCCC32)[C@@H]2CCCN2[C@@]12C(=O)NC1CCC(Cl)CC12 (stereo not given in full)
active: [1] -81.4% [100 µM] | [2] -55.1% [100 µM] | [3] -95.1% [100 µM] | [4] -73.2% [100 µM] | [5] -77.2% [100 µM] | [6] -89.9% [100 µM] | [7] -81.7% [100 µM] | [8] -82.9% [100 µM] | [9] -80.8% [100 µM] | [10] -80.8% [100 µM]

CN1CCN(CCOc2ccc(-c3cnc4c(-c5ccc(F)cc5)cnn4c3)cc2)CC1
inactive: [1] 67% | [2] 104% | [3] 75% | [4] 72.6% | [6] 54.9% | [7] 64.1% | [8] 27.3% | [9] 60.3%
active: [5] -1.23% | [10] -51.7%

CC(=C(c1ccc(OCCN2CCCCC2)cc1)c1ccc(OCCN2CCCCC2)cc1)c1ccc(Cl)cc1
active: [1] -82.4% | [2] -73.4% | [3] -97.2% | [4] -82% | [5] -82.4% | [6] -82.9% | [7] -76.9% | [8] -81.7% | [9] -90.9% | [10] -68.2%

Cc1nn(-c2ccccc2)c(N)c1N=C1NC(=O)/C(=C/c2ccc(Br)cc2)S1
inactive: [1] 75.8% | [2] 78.4% | [3] 83.5% | [4] 59.6% | [5] 93.1% | [6] 65.6% | [7] 85.4% | [8] 74.3% | [9] 94.6% | [10] 101%

Cn1cc(-c2nn3cc(-c4cccs4)nc3s2)c2cc(F)ccc21
inactive: [1] 58% | [2] 67% | [3] 50.1% | [4] 28.4% | [6] 39.6% | [8] 37.7% | [9] 49.2% | [10] 22%
active: [5] 8.02% | [7] 5.4%

Fc1ccc2[nH]cc(-c3nc(-c4c[nH]c5ccncc45)cs3)c2c1
active: [3] -5.67% | [4] -73.6% | [5] -71.5% | [7] -61.1% | [8] -41.7% | [9] -92.9% | [10] -72.9%
inactive: [1] 49.3% | [2] 68.6% | [6] 28.6%

Nc1nc(N)c2c(n1)NC(c1cccc(Nc3ccnc4cc(C(F)(F)F)ccc34)c1)CC(c1ccccc1)=N2 (stereo not given)
inactive: [1] 67.1% | [2] 87.8% | [3] 91.8% | [4] 54.9% | [5] 22.6% | [6] 45% | [7] 28.8% | [8] 41.4% | [9] 67.5% | [10] 30.2%

CCc1ccc(CCC(=O)Nc2ncc(Cc3ccccc3)s2)o1
active: [5] 7.58% | [7] -2.33%
inactive: [1] 37.6% | [2] 64.3% | [3] 54.7% | [4] 23% | [6] 87.8% | [8] 32% | [9] 41.6% | [10] 12.3%

COc1ccc(/C=C/C(=O)c2ccc(NC(=O)CSc3nc4c([nH]3)c(=O)n(C)c(=O)n4C)cc2)cc1OC
inactive: [1] 93% | [2] 81.1% | [3] 81% | [4] 89.5% | [5] 94.6% | [6] 73.2% | [7] 96.8% | [8] 87.7% | [9] 82.3% | [10] 117%

COc1ccc2c(c1)c(/C(O)=C1\COC(=O)C1=O)cn2Cc1ccc(F)cc1
inactive: [1] 110% | [2] 90.4% | [3] 101% | [4] 112% | [5] 103% | [6] 72.1% | [7] 73.9% | [8] 101% | [9] 96.1% | [10] 108%

O=C(Nc1ncc(Cc2ccccc2)s1)c1ccc2c(c1)OCCCO2
active: [7] -4.73%
inactive: [1] 29.1% | [2] 46.2% | [3] 45.4% | [4] 31.9% | [5] 15.2% | [6] 58.7% | [8] 33.5% | [9] 36.3% | [10] 12%

Cn1cc(-c2csc(-c3cn(CCCN4CCOCC4)c4ccccc34)n2)c2cccnc21
inactive: [1] 88.3% | [2] 75.7% | [3] 95.6% | [4] 97.4% | [5] 88.5% | [6] 67.7% | [7] 67.9% | [8] 79.3% | [9] 74.4% | [10] 73.9%

O=c1c2ccccc2c(=O)c2c1sc1c(=O)c3ccc(O)cc3c(=O)c12
active: [1] -38.8% | [2] -91.3% | [3] -95.9% | [4] -78.8% | [5] -73.1% | [6] -24.9% | [7] -64.5% | [8] -55.1% | [9] -52.7% | [10] -82.5%

CO[C@H](C(=O)[C@@H](O)[C@@H](C)O)[C@@H]1Cc2cc3cc(O[C@H]4C[C@@H](O[C@H]5C[C@@H](O)[C@H](O)C(C)O5)[C@H](O)C(C)(O)O4)cc(O)c3c(O)c2C(=O)[C@H]1O[C@H]1C[C@@H](O[C@H]2C[C@@H](O[C@H]3C[C@@H](OC)[C@H](O)C(C)O3)[C@@H](O)C(C)O2)[C@H](O)C(C)O1 (stereo not given in full)
active: [2] -29.7% | [4] 1.64% | [7] -17.6% | [8] 6.26% | [10] -42.4%
inactive: [1] 16.4% | [3] 21.1% | [5] 12.9% | [6] 25.2% | [9] 26.6%

C=C(C)[C@@H]1CC[C@]2(COC(C)=O)CC[C@]3(C)[C@H](CC[C@@H]4[C@@]5(C)CCCN(C(C)=O)C(C)(C)[C@@H]5CC[C@]43C)[C@@H]12
inactive: [1] 89.2% | [2] 45.2% | [3] 61.3% | [4] 82.6% | [6] 69.3% | [7] 59.6% | [8] 33.8%
active: [5] 0.0182% | [9] 8.13% | [10] -76.5%

CN(C)c1ccc(-c2ccc3c(c2)c(-c2ccccc2)nc(=O)n3C)cn1
active: [6] -45.4% | [7] 7.96%
inactive: [1] 71% | [2] 77.2% | [3] 60.9% | [4] 36.8% | [5] 19.7% | [8] 45.8% | [9] 26.2% | [10] 28.1%

Cc1ccc(/C=C(\C#N)n2nnc3cc(F)c(F)cc32)cc1
active: [3] 4.87% | [6] -5.1% | [7] 1.39% | [9] -26.8% | [10] -27.9%
inactive: [1] 27.1% | [2] 47.6% | [4] 23.1% | [5] 22% | [8] 10.1%

COc1ccc(N2CCN(C(=O)c3sc4nc(C)c(Br)c(C)c4c3N)CC2)cc1
inactive: [1] 99.4% | [2] 74.2% | [3] 88% | [4] 80% | [5] 105% | [6] 88.9% | [7] 89.2% | [8] 91.1% | [9] 99.7% | [10] 107%

Cc1nn(-c2cc(NC3CCC(O)CC3)c3c(=O)[nH]c(CCC(F)(F)F)cc3c2)c2c1C(=O)CC(C)(C)C2 (stereo not given)
inactive: [1] 20.3% | [2] 67.8% | [3] 56.5% | [4] 44% | [5] 21% | [6] 54.5% | [7] 49.5% | [8] 38.8% | [9] 43.9% | [10] 36.9%

C=CCC(CCCC)(C(=O)OCC)C(=O)OCC
inactive: [1] 98.8% | [2] 106% | [3] 109% | [4] 111% | [5] 117% | [6] 96.2% | [7] 94% | [8] 103% | [9] 94.9% | [10] 111%
